# ChEMBL document CHEMBL3988442, “University of Dundee, Small-Polar-MMV Screening Library” (2021)
# For part of these data: Measured potencies and affinities stand elsewhere.
# Assays:
# [1] = target: T1, Methionyl-tRNA synthetase, putative (Leishmania donovani (strain BPK282A1)) (UniProt E9BF75); assay: Leishmania donovani Methionine tRNA synthetase (LdMetRS):v7. Dose response assay; format: functional; design: conc 80 nM, time 150 minutes
# T1 sequence (whole entry): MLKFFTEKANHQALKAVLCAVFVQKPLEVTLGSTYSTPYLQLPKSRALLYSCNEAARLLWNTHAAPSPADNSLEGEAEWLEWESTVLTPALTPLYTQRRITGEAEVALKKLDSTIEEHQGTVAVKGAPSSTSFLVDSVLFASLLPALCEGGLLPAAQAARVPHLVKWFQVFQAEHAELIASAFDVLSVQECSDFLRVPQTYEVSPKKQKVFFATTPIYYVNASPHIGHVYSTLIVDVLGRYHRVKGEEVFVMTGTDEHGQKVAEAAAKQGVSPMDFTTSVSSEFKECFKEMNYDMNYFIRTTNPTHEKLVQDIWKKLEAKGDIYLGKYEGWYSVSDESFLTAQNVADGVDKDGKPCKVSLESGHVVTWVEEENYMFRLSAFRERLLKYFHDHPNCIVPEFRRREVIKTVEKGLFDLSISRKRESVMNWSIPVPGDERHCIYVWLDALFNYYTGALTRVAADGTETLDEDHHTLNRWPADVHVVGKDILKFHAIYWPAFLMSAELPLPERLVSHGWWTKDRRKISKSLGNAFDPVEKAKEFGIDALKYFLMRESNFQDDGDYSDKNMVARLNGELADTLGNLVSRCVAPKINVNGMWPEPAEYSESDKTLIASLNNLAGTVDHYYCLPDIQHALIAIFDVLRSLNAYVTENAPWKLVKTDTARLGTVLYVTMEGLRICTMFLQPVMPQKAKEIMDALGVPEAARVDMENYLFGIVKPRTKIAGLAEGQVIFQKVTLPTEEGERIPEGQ
# [2] = target: Protein translocase subunit SecA (Escherichia coli (strain K12)) (UniProt P10408); assay: Assay to Identify E. coli SecA ATPase Inhibitors; format: functional; design: scale not given: direction of the effect not stated beside the values; details: 30 µM
# [3] = target: T2, Ubiquitin-activating enzyme e1, putative (Leishmania donovani (strain BPK282A1)) (UniProt E9BSI1); assay: Leishmania donovani Ubiquitin Activating Enzyme (LdE1); format: functional; design: scale not given: direction of the effect not stated beside the values; details: 30 µM
# T2 sequence (whole entry): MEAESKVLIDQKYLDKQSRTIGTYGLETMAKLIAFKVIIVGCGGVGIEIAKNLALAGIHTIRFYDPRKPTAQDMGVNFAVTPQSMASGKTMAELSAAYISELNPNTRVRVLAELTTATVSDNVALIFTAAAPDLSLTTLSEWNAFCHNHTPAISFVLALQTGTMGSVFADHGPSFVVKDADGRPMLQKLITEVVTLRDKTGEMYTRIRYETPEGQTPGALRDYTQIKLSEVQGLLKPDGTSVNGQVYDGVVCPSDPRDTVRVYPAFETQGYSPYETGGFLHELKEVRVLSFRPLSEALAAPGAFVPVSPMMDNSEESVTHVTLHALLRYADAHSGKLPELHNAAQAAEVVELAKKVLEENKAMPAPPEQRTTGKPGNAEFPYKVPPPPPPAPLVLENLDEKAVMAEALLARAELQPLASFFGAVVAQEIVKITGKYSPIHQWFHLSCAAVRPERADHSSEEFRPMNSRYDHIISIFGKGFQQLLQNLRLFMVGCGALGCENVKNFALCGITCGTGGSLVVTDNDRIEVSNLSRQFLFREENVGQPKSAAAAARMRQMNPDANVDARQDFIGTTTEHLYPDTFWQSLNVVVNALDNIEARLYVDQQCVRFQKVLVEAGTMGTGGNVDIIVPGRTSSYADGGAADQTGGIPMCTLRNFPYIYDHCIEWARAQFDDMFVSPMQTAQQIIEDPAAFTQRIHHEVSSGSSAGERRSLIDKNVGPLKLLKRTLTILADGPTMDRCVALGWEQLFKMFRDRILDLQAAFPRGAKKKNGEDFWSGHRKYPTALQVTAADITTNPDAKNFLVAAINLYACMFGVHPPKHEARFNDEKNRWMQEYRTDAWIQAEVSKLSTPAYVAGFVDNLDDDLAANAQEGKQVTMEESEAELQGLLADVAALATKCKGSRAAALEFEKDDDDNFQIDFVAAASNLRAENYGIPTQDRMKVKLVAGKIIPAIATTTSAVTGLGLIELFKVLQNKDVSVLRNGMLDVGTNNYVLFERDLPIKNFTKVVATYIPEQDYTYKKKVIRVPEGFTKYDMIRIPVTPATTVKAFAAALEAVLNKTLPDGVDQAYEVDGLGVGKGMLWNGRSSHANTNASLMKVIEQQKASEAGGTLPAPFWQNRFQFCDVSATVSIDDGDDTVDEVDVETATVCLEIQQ
# [4] = target: AMP-activated protein kinase, AMPK (Homo sapiens) (UniProt P54646+O43741+P54619+Q9UGJ0+Q9Y478+Q13131+Q9UGI9); assay: AMP-dependent Kinase enzyme assay. An in vitro enzyme assay that detects ADP turnover that is directly proportional to AMPK activity. This uses naive AMPK that is activated during the assay with MK-8722; format: functional; design: scale not given: direction of the effect not stated beside the values; details: 30 µM
# [5] = target: Sialic acid-binding Ig-like lectin 9 (Homo sapiens) (UniProt Q9Y336); assay: Hs-Siglec9 ALPHAscreen SOP 20170721; design: scale not given: direction of the effect not stated beside the values; details: 10 µM
# Trypanosoma cruzi = assay: Trypanosoma cruzi phosphomannomutase and mannose-1-phosphate guanylyltransferase assay; format: functional; design: scale not given: direction of the effect not stated beside the values; details: 10 µM
# [6] = target: T3, Arginase-2, mitochondrial (Homo sapiens) (UniProt P78540); assay: in vitro enzyme assay to detect the production of urea directly proportional to the activity of Arginase II; format: functional; design: scale not given: in the data most compounds retested in dose-response had high values; details: 33.3 µM
# T3 sequence (whole entry): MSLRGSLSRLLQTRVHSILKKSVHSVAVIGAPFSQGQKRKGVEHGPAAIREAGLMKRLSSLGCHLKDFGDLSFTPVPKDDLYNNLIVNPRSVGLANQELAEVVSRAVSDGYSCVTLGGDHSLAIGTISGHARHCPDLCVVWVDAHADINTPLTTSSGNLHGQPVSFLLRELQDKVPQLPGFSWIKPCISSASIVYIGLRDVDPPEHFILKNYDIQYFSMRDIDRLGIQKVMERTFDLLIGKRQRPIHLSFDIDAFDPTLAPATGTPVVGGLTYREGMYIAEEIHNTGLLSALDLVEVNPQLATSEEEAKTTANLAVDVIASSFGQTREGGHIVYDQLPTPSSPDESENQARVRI
# [7] = target: T4, Proteasome subunit beta (Trypanosoma cruzi) (UniProt O96673); assay: Trypanosoma cruzi proteasome chymotrypsin-like activity (TcProtChymo) assay.; format: functional; design: scale not given: in the data most compounds retested in dose-response had high values; details: 9.37 µM
# T4 sequence (whole entry): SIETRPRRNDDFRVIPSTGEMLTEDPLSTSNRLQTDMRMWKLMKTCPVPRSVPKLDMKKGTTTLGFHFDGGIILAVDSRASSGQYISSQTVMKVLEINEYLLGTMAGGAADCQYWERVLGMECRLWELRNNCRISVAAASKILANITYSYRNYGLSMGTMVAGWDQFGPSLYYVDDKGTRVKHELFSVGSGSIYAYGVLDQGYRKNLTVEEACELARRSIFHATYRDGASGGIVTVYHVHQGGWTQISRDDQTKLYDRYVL
# Homo sapiens = organism: Homo sapiens; assay: To identify inhibition of the IFN signalling (Jak-Stat) pathway via expression of an eGFP reporter gene under the control of an IFN-stimulated response element (ISRE) containing MxA promoter.; format: functional; design: scale not given: direction of the effect not stated beside the values; details: 30 µM
# [8] = target: T5, Tyrosyl-tRNA synthetase, putative (Trypanosoma cruzi (strain CL Brener)) (UniProt Q4DSP6); assay: Trypanosoma cruzi tyrosyl tRNA synthetase (TcYRS) _High Tyrosine SOP; format: functional; design: scale not given: in the data most compounds retested in dose-response had high values; details: 30 µM
# T5 sequence (whole entry): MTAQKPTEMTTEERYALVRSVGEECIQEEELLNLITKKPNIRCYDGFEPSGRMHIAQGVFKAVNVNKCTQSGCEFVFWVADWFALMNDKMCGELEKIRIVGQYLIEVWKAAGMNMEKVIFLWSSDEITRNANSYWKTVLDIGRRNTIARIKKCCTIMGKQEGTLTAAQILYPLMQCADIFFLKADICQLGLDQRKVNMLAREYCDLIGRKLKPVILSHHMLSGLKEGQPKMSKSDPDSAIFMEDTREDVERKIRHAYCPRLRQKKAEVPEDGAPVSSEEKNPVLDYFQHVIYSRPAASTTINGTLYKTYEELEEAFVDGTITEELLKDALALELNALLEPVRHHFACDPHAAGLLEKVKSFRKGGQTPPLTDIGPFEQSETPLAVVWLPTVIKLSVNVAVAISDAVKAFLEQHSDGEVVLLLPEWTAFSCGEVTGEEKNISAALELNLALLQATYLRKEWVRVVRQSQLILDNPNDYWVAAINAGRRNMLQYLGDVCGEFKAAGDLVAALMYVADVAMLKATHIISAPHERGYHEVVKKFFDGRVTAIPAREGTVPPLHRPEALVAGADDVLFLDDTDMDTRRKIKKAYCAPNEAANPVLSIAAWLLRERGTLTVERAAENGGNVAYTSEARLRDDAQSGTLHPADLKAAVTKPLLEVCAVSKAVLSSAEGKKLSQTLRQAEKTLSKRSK
# [9] = target: T5, Tyrosyl-tRNA synthetase, putative (Trypanosoma cruzi (strain CL Brener)); assay: Trypanosoma cruzi tyrosyl tRNA synthetase (TcYRS) SOP; format: functional; design: scale not given: direction of the effect not stated beside the values; details: 30 µM
# [10] = target: Chromo domain-containing protein 1 (Saccharomyces cerevisiae (strain ATCC 204508 / S288c) (Baker's yeast)) (UniProt P32657); assay: ScCHD-1 Enzyme Inhibition Assay; format: functional; design: scale not given: in the data most compounds retested in dose-response had high values; details: 30 µM
# Chain of Chromo domain-containing protein 1 (Saccharomyces cerevisiae (strain ATCC 204508 / S288c) (Baker's yeast)) (P32657 whole entry, the tested form may be a part): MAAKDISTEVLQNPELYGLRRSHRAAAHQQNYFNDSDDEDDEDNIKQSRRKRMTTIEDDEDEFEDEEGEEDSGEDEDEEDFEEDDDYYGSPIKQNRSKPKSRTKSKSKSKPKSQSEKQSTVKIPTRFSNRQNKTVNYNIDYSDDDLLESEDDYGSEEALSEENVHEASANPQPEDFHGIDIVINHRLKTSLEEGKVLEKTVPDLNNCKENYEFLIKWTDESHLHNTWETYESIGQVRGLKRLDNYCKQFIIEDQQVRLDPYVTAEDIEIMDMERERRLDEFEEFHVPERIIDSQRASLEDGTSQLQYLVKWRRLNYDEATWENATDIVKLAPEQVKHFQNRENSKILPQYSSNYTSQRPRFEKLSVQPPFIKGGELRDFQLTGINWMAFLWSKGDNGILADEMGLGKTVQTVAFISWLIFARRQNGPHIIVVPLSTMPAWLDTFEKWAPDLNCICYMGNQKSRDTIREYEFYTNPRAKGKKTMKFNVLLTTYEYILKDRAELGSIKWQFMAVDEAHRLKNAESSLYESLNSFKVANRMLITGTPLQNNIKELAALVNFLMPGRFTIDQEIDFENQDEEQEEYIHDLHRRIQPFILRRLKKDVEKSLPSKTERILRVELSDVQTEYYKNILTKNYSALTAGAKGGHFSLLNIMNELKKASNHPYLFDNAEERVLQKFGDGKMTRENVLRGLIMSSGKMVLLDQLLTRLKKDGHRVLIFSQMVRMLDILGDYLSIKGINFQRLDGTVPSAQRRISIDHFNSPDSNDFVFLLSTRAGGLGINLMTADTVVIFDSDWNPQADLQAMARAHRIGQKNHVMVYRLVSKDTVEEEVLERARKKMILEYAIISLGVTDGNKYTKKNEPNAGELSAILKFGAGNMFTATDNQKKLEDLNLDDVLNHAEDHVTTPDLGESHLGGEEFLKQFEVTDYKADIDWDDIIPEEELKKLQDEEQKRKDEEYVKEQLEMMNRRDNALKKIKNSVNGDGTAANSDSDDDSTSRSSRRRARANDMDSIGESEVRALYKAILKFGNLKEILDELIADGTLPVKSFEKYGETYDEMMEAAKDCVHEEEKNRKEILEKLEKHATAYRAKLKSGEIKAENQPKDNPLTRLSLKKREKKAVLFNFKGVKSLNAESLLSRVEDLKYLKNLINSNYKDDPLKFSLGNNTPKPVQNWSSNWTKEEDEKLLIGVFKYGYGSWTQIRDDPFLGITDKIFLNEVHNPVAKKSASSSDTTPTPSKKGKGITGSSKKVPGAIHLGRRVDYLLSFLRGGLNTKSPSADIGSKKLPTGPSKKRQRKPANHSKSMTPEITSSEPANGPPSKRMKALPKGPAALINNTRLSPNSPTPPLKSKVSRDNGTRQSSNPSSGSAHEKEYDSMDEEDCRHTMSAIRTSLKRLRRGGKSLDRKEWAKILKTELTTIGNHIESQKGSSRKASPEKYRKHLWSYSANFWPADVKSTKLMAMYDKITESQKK
# Chain of Sialic acid-binding Ig-like lectin 9 (Homo sapiens) (Q9Y336 whole entry): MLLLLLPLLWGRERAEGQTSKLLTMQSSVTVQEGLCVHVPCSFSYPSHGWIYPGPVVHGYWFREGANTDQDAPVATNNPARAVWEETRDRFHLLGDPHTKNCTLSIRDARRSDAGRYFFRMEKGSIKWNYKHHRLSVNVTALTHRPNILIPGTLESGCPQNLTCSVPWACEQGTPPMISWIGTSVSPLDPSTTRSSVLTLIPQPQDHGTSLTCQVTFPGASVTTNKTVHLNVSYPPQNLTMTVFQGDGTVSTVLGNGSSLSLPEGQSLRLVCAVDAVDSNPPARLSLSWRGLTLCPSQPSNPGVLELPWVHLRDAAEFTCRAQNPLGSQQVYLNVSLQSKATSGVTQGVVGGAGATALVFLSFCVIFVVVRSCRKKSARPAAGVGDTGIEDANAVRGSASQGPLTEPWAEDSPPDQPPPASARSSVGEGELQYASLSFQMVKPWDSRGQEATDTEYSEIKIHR
# Chain of Protein translocase subunit SecA (Escherichia coli (strain K12)) (P10408 whole entry): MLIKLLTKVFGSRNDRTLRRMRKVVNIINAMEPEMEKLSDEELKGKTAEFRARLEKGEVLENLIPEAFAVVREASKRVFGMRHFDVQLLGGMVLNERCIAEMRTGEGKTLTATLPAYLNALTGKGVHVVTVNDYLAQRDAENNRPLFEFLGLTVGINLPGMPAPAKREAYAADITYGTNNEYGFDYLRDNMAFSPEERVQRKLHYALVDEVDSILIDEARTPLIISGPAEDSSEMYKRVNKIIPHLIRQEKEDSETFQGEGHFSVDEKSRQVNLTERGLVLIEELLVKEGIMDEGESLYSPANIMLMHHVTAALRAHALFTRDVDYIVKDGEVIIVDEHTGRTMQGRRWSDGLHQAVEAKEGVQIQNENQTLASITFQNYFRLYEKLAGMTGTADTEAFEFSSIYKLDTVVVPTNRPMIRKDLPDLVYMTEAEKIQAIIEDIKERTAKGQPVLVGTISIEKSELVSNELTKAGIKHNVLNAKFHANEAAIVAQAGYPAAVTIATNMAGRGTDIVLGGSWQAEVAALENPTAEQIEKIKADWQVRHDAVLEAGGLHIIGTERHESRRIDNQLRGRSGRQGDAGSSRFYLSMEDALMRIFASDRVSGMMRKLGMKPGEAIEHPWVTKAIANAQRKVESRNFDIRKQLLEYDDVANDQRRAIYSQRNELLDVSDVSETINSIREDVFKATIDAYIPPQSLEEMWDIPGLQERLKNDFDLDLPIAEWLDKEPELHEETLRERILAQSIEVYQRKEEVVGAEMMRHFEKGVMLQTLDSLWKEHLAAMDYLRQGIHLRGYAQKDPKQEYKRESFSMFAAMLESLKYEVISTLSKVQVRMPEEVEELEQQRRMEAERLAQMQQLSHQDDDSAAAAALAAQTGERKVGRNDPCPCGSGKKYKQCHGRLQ
smiles,measurement,setting,value
Cc1ccc(CN2CCC(F)(F)C3(CCN(c4cnccn4)C3)C2)o1 (centres undefined),PXC50,[1]; MAX_EFFECT 8.551068884,< 4
same,PXC50,[1]; MAX_EFFECT 15.66901408,< 4
same,Percent Effect,[2],-2.38%
same,Percent Effect,[3],2.7%
same,Percent Effect,[4],11.5%
same,Percent Effect,[5],1.13%
same,Percent Effect,Trypanosoma cruzi,0%
same,Percent Effect,[6],3.33%
same,Percent Effect,[7],-3.13%
same,Percent Effect,Homo sapiens,0.47%
same,Percent Effect,[8],5.94%
same,Percent Effect,[9],3.66%
same,Percent Effect,[10],-2.36%
O=C(c1cc(=O)n(-c2ccccc2)[nH]1)N1CCCC(c2ccn[nH]2)C1 (centres undefined),PXC50,"[1]; BOTTOM 0.320076031, HILLSLOPE 1.262872317, MAX_EFFECT 68.45753899, TOP 100.0",4.26
same,PXC50,"[1]; BOTTOM -1.400745031, HILLSLOPE 1.149427593, MAX_EFFECT 63.75838926, TOP 91.13261067",4.31
same,PXC50,"[1]; BOTTOM -5.915072335, HILLSLOPE 1.793815397, MAX_EFFECT 65.97222222, TOP 99.62132459",4.18
same,Percent Effect,[4],-16.1%
Fc1cccc(N2C[C@H]3CCN(c4cccnc4)C[C@H]3C2)c1,PXC50,[1]; MAX_EFFECT 35.84229391,< 4
same,PXC50,[1]; MAX_EFFECT 42.57425743,< 4
same,PXC50,[1]; MAX_EFFECT 45.65217391,< 4
same,Percent Effect,[2],-5.24%
same,Percent Effect,[3],-27%
same,Percent Effect,[4],0.0628%
same,Percent Effect,[5],-4.58%
same,Percent Effect,Trypanosoma cruzi,-1.95%
same,Percent Effect,[6],-1.67%
same,Percent Effect,[7],9.38%
same,Percent Effect,Homo sapiens,31.8%
same,Percent Effect,[8],23.8%
same,Percent Effect,[9],25.6%
same,Percent Effect,[10],3.63%
Cn1ncc2c(NCCO)nc(Nc3ccc(F)c(F)c3)nc21,PXC50,"[1]; BOTTOM 1.675324724, HILLSLOPE 0.887004354, MAX_EFFECT 86.8852459, TOP 97.31963994",5.01
same,PXC50,"[1]; BOTTOM 3.874295481, HILLSLOPE 1.000014766, MAX_EFFECT 87.03703704, TOP 93.55609097",5.08
same,PXC50,"[1]; BOTTOM 3.975924252, HILLSLOPE 0.806965021, MAX_EFFECT 84.10596026, TOP 99.5157675",4.91
same,PXC50,"[1]; BOTTOM 7.489204203, HILLSLOPE 1.122010423, MAX_EFFECT 83.60655738, TOP 90.20006383",4.96
same,PXC50,"[1]; BOTTOM -1.215365939, HILLSLOPE 0.665929937, MAX_EFFECT 87.19646799, TOP 108.6182019",4.92
Cn1cc(CN2CCC(F)(F)C3(CCN(c4cnccn4)C3)C2)cn1 (centres undefined),PXC50,[1]; MAX_EFFECT 6.650831354,< 4
same,PXC50,[1]; MAX_EFFECT 15.31690141,< 4
same,Percent Effect,[2],-4.19%
same,Percent Effect,[3],2.7%
same,Percent Effect,[4],6.66%
same,Percent Effect,[5],-1.14%
same,Percent Effect,Trypanosoma cruzi,0%
same,Percent Effect,[6],4.17%
same,Percent Effect,[7],-3.47%
same,Percent Effect,Homo sapiens,5.63%
same,Percent Effect,[8],8.91%
same,Percent Effect,[9],8.54%
same,Percent Effect,[10],-4.16%
FC1(F)CCN(Cc2cccnc2)CC12CCN(c1ccccc1)C2 (centres undefined),PXC50,"[1]; BOTTOM -4.019199092, HILLSLOPE 0.87851595, MAX_EFFECT 63.88888889, TOP 104.3685566",4.25
same,PXC50,"[1]; BOTTOM -4.110370477, HILLSLOPE 0.854311737, MAX_EFFECT 59.79202773, TOP 100.0",4.27
same,PXC50,"[1]; BOTTOM -6.339797733, HILLSLOPE 0.853335904, MAX_EFFECT 59.06040268, TOP 100.0",4.22
same,PXC50,[1]; MAX_EFFECT 7.101727447,< 4
same,PXC50,[1]; MAX_EFFECT 13.23763955,< 4
